Measured potencies and affinities stand elsewhere. Calls of active or inactive are those of the source.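 How the source made its calls: active means signal-lowering compounds whose fitted half-maximal concentration is at or below twice the top tested dose in every run; inconclusive means runs disagree, flat 30 to 70% inhibition, or poor curve fit; inactive means the rest.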
Biological target: Protein S100-A4 (Homo sapiens) (UniProt P26447)
Test: human S100A4 peptide interaction inhibition curves – biochemical, fluorescence polarization, cherry-picked hits, dose response (AID 687001)
Details: FP, S100A4/TAMRA-myosin IIA peptide binding; series mostly up to 11 µM

Protein S100-A4 (Homo sapiens), sequence (P26447 whole entry, looked up): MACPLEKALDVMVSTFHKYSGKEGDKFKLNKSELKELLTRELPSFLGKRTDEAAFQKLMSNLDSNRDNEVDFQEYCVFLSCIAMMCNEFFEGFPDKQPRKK

| SMILES | outcome |
| --- | --- |
| COc1cccc(NC(=O)CC2Oc3ccccc3NC2=O)c1 (centres undefined) | inactive |
| Cc1nc2ccccc2nc1CC(O)(c1ccccc1)c1ccccc1 | inactive |
| COc1cc(O)c(C(=O)O)c(CCc2ccccc2)c1 | inactive |
| C[C@@H](NC(=O)C[C@H]1C=C[C@@H](NC(=O)C2CCC2)[C@H](CO)O1)c1ccccc1 | inactive |
| COc1ccc(CN(C)C[C@H]2Oc3c(NC(=O)Nc4ccccc4)cccc3C(=O)N([C@@H](C)CO)C[C@@H]2C)cc1 | inactive |
| COc1ccc(NC(=O)c2ccccc2OCc2c(C)noc2C)cc1OC | inactive |
| CCOc1cc(S(=O)(=O)N2CCC(c3nc4ccccc4s3)CC2)c(OCC)cc1S(=O)(=O)N1CCCCC1 | inactive |
| COc1ccc(CN(C)C(=O)Cc2ccc(S(=O)(=O)N3CCOCC3)s2)cc1OC | inactive |
| CN(CC(=O)Nc1cccc(F)c1)C(=O)c1cccc(S(=O)(=O)N2CCN(Cc3ccccc3)CC2)c1 | inactive |
| Cc1ccc(S(=O)(=O)NCC[C@@H]2CC[C@H](NC(=O)Nc3cccc(F)c3)[C@@H](CO)O2)cc1 | inactive |
| O=C(NCc1ccncc1)C1CCCN(S(=O)(=O)c2cc(Cl)ccc2Cl)C1 (centres undefined) | inactive |
| O=C(CNC(=O)c1ccco1)NNC(=O)c1ccc(Br)cc1 | inactive |
| COc1cccc(NC(=O)CN(C)C(=O)c2ccc(N3CCCCC3)c([N+](=O)[O-])c2)c1 | inactive |
| O=C(NCCC1CCCCN1S(=O)(=O)c1ccccc1)C(=O)NCC1CCCO1 (centres undefined) | inactive |
| COc1ccc(NC(=O)N(C)C[C@H]2Oc3c(NC(=O)NC4CCCCC4)cccc3C(=O)N([C@H](C)CO)C[C@H]2C)cc1 | inactive |
| CC(C)[C@@H]1C=C(C(=O)O)O[C@H](OCCCCO)C1 | inactive |
| COc1ccc(CN(C)C[C@@H]2OCCCC[C@H](C)Oc3ccc(NS(=O)(=O)c4cn(C)cn4)cc3C(=O)N([C@@H](C)CO)C[C@H]2C)cc1 | inactive |
| COc1ccc(N2CC(C(=O)Nc3ccccc3N3CCCC3)CC2=O)c(OC)c1 (centres undefined) | inactive |
| Cc1ccccc1CNS(=O)(=O)c1c(C(=O)N2CCCC2)c(C)n(C)c1C | inactive |
| O=S(=O)(NCCN1CCOCC1)c1ccc(-c2ccc(S(=O)(=O)NCCN3CCOCC3)cc2)cc1 | inactive |

| SMILES | outcome |
| --- | --- |
| O=C(C[C@H]1CC[C@@H]2[C@H](COC[C@@H](O)CN2C(=O)Nc2ccc(F)cc2)O1)NCCc1ccccc1 | inactive |
| O=C(Nc1ccc2c(c1)CN(Cc1ccco1)CC2)C1CCCO1 (centres undefined) | inactive |
| Cn1cccc1C(=O)NNC(=O)c1ccccc1Br | inactive |
| O=C(CNC(=O)c1ccc(Cl)cc1Cl)OCc1cn2cc(Br)ccc2n1 | inactive |
| COC(=O)C(c1ccccc1)C(CC(=O)c1ccccc1)c1ccccc1 (centres undefined) | inactive |
| COc1ccc(CN(C)C[C@@H]2Oc3ccc(NS(=O)(=O)c4ccccc4)cc3CC(=O)N([C@H](C)CO)C[C@H]2C)cc1 | inactive |
| CC(C)CN1CCC(=O)N([C@H](COc2ccccc2)c2ccccc2)CC1 | inactive |
| C[C@@H]1CN([C@H](C)CO)S(=O)(=O)c2ccc(C#CCN(C)C)cc2O[C@@H]1CN(C)CC1CC1 | inactive |
| O=C1C2C3C=CC(C2C(=O)N1CCO)C1C(=O)N(CCO)C(=O)C31 (centres undefined) | inactive |
| Cc1ccc(S(=O)(=O)n2cccc2C)cc1 | inactive |
| CCC1(c2ccc(F)cc2)NC(=O)N(CC(=O)N2CCc3ccccc3C2)C1=O (centres undefined) | inactive |
| CCCNC(=O)Nc1ccc2c(c1)C(=O)N(C)C[C@@H](OC)[C@@H](C)CN[C@@H](C)CO2 | inactive |
| Cc1ccc(C(=O)N2CCN(c3ccc([N+](=O)[O-])c(N4CCOCC4)c3)CC2)cc1 | inactive |
| COc1c(Br)cc([N+](=O)[O-])c(OC)c1C(=O)NC(=O)Nc1c(Cl)cccc1Cl | inactive |
| COCC(=O)N1C[C@H]2[C@@H](c3ccccc31)[C@@H](CO)N2C(=O)Nc1ccccc1F | inactive |
| C[C@@H]1CCCCO[C@@H](CN(C)C(=O)Cc2ccccc2)[C@H](C)CN([C@@H](C)CO)C(=O)c2cc(NC(=O)Cc3ccccc3)ccc2O1 | inactive |
| Cc1ccc(C(=O)N/C(=C/c2ccc(C(C)C)cc2)C(=O)NCCCN2CCOCC2)cc1 | inactive |
| COc1ccc(CNC(=O)CNC(=O)[C@@H]2Cc3ccccc3CN2)cc1 | inactive |
| Cc1ccc(S(=O)(=O)N[C@H]2C=C[C@H](CC(=O)O)O[C@@H]2CO)cc1 | inactive |
